Values joined by “and” are separate entries in the source; they are usually repeats but may differ in a detail not shown here. Equal entries are not always repeated. Screen size: about 350,000 compounds; about 6,000 (1.7%) were called active. About 5% were inconclusive and are not listed. Rule as the data show it: active = CPE inhibition above about 20% (passing the limit was not always enough); inconclusive = no clear call, values can overlap the other calls; tested in BHK-21 cells. The entries come from a sample that favours actives as a whole. A structure can be active in one record and inactive in another.
Test: inhibitors of DENV2 cytopathic effect, primary screen, cell-based, plate reader, single concentration (AID 651640);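 also: 0% = median of neutral control wells and 100% = median of positive control wells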
Settings: DENV2-infected cells, cytopathic effect rescue, at 9.99 µM, stronger effect = higher value

CPE inhibition, active:
CN1OC[C@@H]2CN(C(=O)c3cccnc3)[C@H](c3ccc(N4CCCCC4)cc3)C[C@@H]21 42.6%, O=C(NCc1ccncc1)c1cccc(NS(=O)(=O)c2ccc(F)c(F)c2)c1 41.4%, COc1ccc(S(=O)(=O)Nc2cccc3c2O[C@H](CN(C)S(=O)(=O)c2ccc(OC)cc2)[C@@H](C)CN([C@H](C)CO)C3=O)cc1 21.2%, O=C(O)C1CCCCC1C(=O)N1CCN(S(=O)(=O)c2ccc(F)cc2)CC1 (stereo not given) 70.6%, COc1ccc(NC(=O)N(C)C[C@@H]2OCCCC[C@@H](C)Oc3ccc(NS(=O)(=O)c4ccc(Cl)cc4)cc3C(=O)N([C@H](C)CO)C[C@H]2C)cc1 37.6%, C[C@H](CO)N1C[C@H](C)[C@H](CN(C)S(=O)(=O)c2cccs2)Oc2c(NS(=O)(=O)c3ccc(Cl)cc3)cccc2C1=O 24.5%, O=C(C[C@H]1CC[C@H]2[C@@H](COC[C@@H](O)CN2C(=O)c2ccc3c(c2)OCO3)O1)NC1Cc2ccccc2C1 32.6%, COc1ccc(CN2[C@H](CO)[C@@H]3c4ccccc4N(C(=O)C4CC4)C[C@@H]32)cc1 26.1%, CO[C@H]1CN(C)C(=O)c2cc(NS(=O)(=O)c3ccccc3)ccc2OC[C@H](C)NC[C@@H]1C 27.3%, COc1ccc2c(C)c(CCC(=O)NC3CC3)c(=O)oc2c1C 63.2%, O=C(C1CCCCC1)N1[C@H](CO)[C@@H](c2ccccc2)C12CN(Cc1cccc(Cl)c1)C2 27.1%, COC(=O)C1=C(C)N(Cc2cccc(C(F)(F)F)c2)C(=NCc2ccccc2)NC1c1ccc(Cl)cc1 (stereo not given) 27.3%

CPE inhibition, inactive:
CN(C)C(=O)c1ccc(-c2ccc(C3[C@H]4CNC[C@@H]3N4C(=O)Nc3cc(F)ccc3F)cc2)cc1 (stereo not given in full) 1.83%, CO[C@@H]1CN(C)C(=O)c2cc(NC(=O)C3CCOCC3)ccc2OC[C@H](C)N(Cc2cccnc2)C[C@@H]1C -1.61%, O=C(CN1CCOCC1)Nc1ccccc1 1.83%, COc1cccc(-c2ccc3n(c2=O)C[C@@H]2[C@@H](CO)[C@H](C(=O)NCC4CC4)N(C(=O)NC(C)C)[C@H]32)c1 13.2%, COCC(=O)N(C)C[C@@H]1Oc2cc(C#CCC(C)C)ccc2S(=O)(=O)N([C@@H](C)CO)C[C@@H]1C -6.44%, Cc1noc(C)c1NC(=O)N(C)C[C@@H]1Oc2ccc(NC(=O)Nc3cccc4ccccc34)cc2CC(=O)N([C@@H](C)CO)C[C@H]1C 3.02%, C[C@@H]1CCCCO[C@@H](CN(C)C(=O)Nc2ccc(C(F)(F)F)cc2)[C@H](C)CN([C@H](C)CO)C(=O)c2cc(NC(=O)c3ccccc3)ccc2O1 4.25%, C[C@@H]1CN([C@@H](C)CO)C(=O)c2cccc(NC(=O)C3CCOCC3)c2O[C@H]1CN(C)C(=O)NC1CCCCC1 -1.68%, COc1cc2c(cc1OC)CN(CC(=O)Nc1ccc(F)cc1)CC2 -5.5%, COc1ccccc1CNC(=O)C[C@H]1CC[C@@H](NC(=O)CN(C)C)[C@@H](CO)O1 -1.02%, Cc1ccccc1OCCC(=O)OCC(=O)NC(C)c1ccccc1 (stereo not given) 4.9%, C[C@H]1CN([C@@H](C)CO)C(=O)c2cc(Br)cnc2O[C@@H]1CN(C)S(=O)(=O)c1ccc(F)cc1 -4.52%, C[C@H](CO)N1C[C@H](C)[C@@H](CN(C)C(=O)c2ccccc2)OCCCC[C@H](C)Oc2ccc(NC(=O)c3ccccc3)cc2C1=O 13.1%, CCC(=O)Nc1ccc2c(c1)OC[C@H](C)N(C(=O)c1ccncc1)C[C@H](C)[C@H](OC)CN(C)C2=O -6.05%, Cc1noc(C)c1S(=O)(=O)N(C)C[C@@H]1OCCCC[C@@H](C)Oc2ccc(NS(=O)(=O)c3ccccc3)cc2C(=O)N([C@H](C)CO)C[C@@H]1C -8.98%, Cc1noc(C)c1NC(=O)N(C)C[C@@H]1Oc2ccc(NC(=O)Nc3ccc4c(c3)OCO4)cc2CC(=O)N([C@H](C)CO)C[C@H]1C 9.34%, CN1C(=O)c2cc(NC(=O)C3CCOCC3)ccc2OC[C@H]2O[C@@H](CC(=O)NCC3CCCCC3)CC[C@@H]21 1.63%, COc1ccc(S(=O)(=O)N2C[C@@H](O)COC[C@H]3O[C@@H](CC(=O)NCCN4CCCCC4)CC[C@@H]32)cc1 2.39%, C[C@@H]1CN([C@H](C)CO)C(=O)c2cc(NS(=O)(=O)c3cccs3)ccc2O[C@@H](C)CCCCO[C@@H]1CN(C)S(=O)(=O)c1cccs1 -4.08%, CCCc1cc(=O)oc2cc(OCC(=O)Nc3ccc(CN4CCOCC4)cc3)c(Cl)cc12 2.98%, Cc1noc(C)c1NC(=O)Nc1ccc2c(c1)C(=O)N([C@H](C)CO)C[C@@H](C)[C@@H](CN(C)Cc1ccncc1)OCCCC[C@H](C)O2 1.93%, O=S(=O)(NCC[C@H]1CC[C@@H](NS(=O)(=O)c2ccccc2Cl)[C@@H](CO)O1)c1ccc(Cl)cc1 -9.23%, CC(C)NC(=O)N1C[C@H]2[C@@H](c3ccccc31)[C@H](CO)N2C(=O)c1ccccc1F -10%, CN(C)CC(=O)N[C@H]1CC[C@H](CCNC(=O)C2CCCCC2)O[C@H]1CO -1.04%, COc1cccc(C(=O)Nc2ccc3c(c2)C(=O)N(C)[C@H]2CC[C@H](CC(=O)N[C@@H](C)c4ccccc4)O[C@H]2CO3)c1 -3.06%, COc1cccc(-c2ccc3n(c2=O)C[C@@H]2[C@@H](CO)[C@H](C(=O)NC4CCC4)[C@H]3N2C)c1 -5.73%, CCN(CC(=O)NCc1cccs1)C(=O)/C=C/c1ccc(C)cc1 13.7%, CCNC(=O)C[C@@H]1CC[C@H]2[C@@H](COc3ccc(NC(=O)NC(C)C)cc3C(=O)N2C)O1 -7.53%, C[C@@H]1CN([C@H](C)CO)C(=O)c2cccc(NS(=O)(=O)c3ccc(F)cc3)c2O[C@@H]1CN(C)C(=O)Nc1ccc(F)cc1 10.9%, COc1cccc(NC(=O)CN(C)C(=O)/C=C/c2cn(-c3ccccc3)nc2-c2cccs2)c1 -12.9%, C[C@@H]1CN([C@@H](C)CO)C(=O)c2cc(N(C)C)ccc2O[C@H]1CN(C)Cc1ccc(C(F)(F)F)cc1 2.48%, C[C@@H]1CN([C@@H](C)CO)C(=O)c2cc(NC(=O)Nc3ccc4c(c3)OCO4)ccc2O[C@@H]1CN(C)C(=O)Nc1ccc2c(c1)OCO2 -0.429%, O=C(C1CCCC1)N1CC2(C1)[C@H](c1ccccc1)[C@H](CO)N2CCC(F)(F)F -9.33%, COCC(=O)N(C)C[C@@H]1Oc2ncc(-c3ccccc3OC)cc2C(=O)N([C@@H](C)CO)C[C@@H]1C 0.798%, CC(C)(C)OC(=O)C[C@@H]1C/C=C\C[C@@H](CC(=O)N[C@H](CO)Cc2ccccc2)C(=O)NCCOC1=O -7.88%, C[C@H]1CN([C@@H](C)CO)C(=O)c2cccc(NC(=O)Nc3ccc(C(F)(F)F)cc3)c2O[C@H]1CN(C)CC1CCCCC1 -8.84%, C[C@H]1CN([C@@H](C)CO)C(=O)c2cc(C#Cc3ccc(F)cc3)cnc2O[C@@H]1CN(C)C(=O)Nc1ccc(F)cc1 -4.85%, COCCN(C[C@H]1[C@H](c2ccccc2)[C@@H](CO)N1C(C)=O)C(=O)c1cccnc1 -2.67%, COCC(=O)Nc1ccc2c(c1)OC[C@@H](C)N(C(=O)c1cnccn1)C[C@H](C)[C@H](OC)CN(C)C2=O -10.2%, CCN(CC)S(=O)(=O)c1ccc(OC)c(NC(=O)CCc2c(C)noc2C)c1 -4.63%, COC(=O)CCCCCN1C(=O)NC(c2ccc(-c3ccccc3)cc2)C(C(=O)OCc2ccccc2)=C1C (stereo not given) -1.13%, CNC[C@@H]1OCCCC[C@H](C)Oc2ccc(NC(=O)Nc3ccc(OC)cc3)cc2C(=O)N([C@H](C)CO)C[C@@H]1C 7.49%, CC1(C)CC(=O)C=C(c2ccc(Cl)c(C(F)(F)F)c2)C1 1.16%, C[C@H](O)C#Cc1ccc2c(c1)O[C@H](CN(C)Cc1cccnc1)[C@H](C)CN([C@H](C)CO)S2(=O)=O 9.35%, CC(=O)N1CC2(C1)[C@@H](c1ccccc1)[C@@H](CO)N2C(=O)c1cnccn1 -5.39%, Cc1ccc(S(=O)(=O)N(C)C[C@H]2OCCCC[C@@H](C)Oc3ccc(NC(=O)NC4CCCCC4)cc3C(=O)N([C@H](C)CO)C[C@@H]2C)cc1 0.877%, COc1ccc(C#Cc2ccc3c(c2)[C@]2(C(=O)N3)[C@H](C(=O)N3CCCCCCC3)[C@H]3C(=O)O[C@H](c4ccccc4)[C@H](c4ccccc4)N3[C@@H]2c2ccc(O)cc2)cc1 16.4%, COc1ccc(CCC(=O)N2CCN(S(=O)(=O)c3ccc(OC)cc3)CC2)cc1 -8.26%, CCN(CC(=O)Nc1ccc(C)c(S(=O)(=O)N(C)C)c1)Cc1ccccc1 7.9%, CC(C)NC(=O)N(C)C[C@H]1Oc2cc(-c3cncnc3)ccc2S(=O)(=O)N([C@@H](C)CO)C[C@H]1C 12.5%, COc1ccc(N2CCN(C(=O)c3cccs3)CC2)cc1 5.45%, CC(C)NC(=O)Nc1ccc2c(c1)C(=O)N(C)[C@H]1CC[C@H](CC(=O)NCC3CCCCC3)O[C@@H]1CO2 -11%, O=C(NCc1ccccc1)C1CNCC(C(=O)NCc2ccccc2)C1 (stereo not given) -5.52%, CCC(=O)N1CCCCN2[C@H](CO)[C@@H](c3ccc(-c4cccnc4)cc3)[C@H]2C1 -0.425%, O=C(C[C@H]1C[C@H]2c3cc(NC(=O)Cc4ccncc4)ccc3O[C@H]2[C@@H](CO)O1)NCc1cccc(F)c1 -1.57%, O=C(NCC1CC1)[C@@H]1[C@@H](CO)[C@@H]2Cn3c(ccc(-c4ccccc4)c3=O)[C@H]1N2Cc1nccs1 -2.52%, O=C(NCc1ccccc1)C1=C[C@@H](C2CCCCC2)C[C@@H](OCc2ccc(CO)cc2)O1 -6.36% and 1.63%

CPE inhibition, 72.2% (active) and -4.36% (inactive):
Cn1cnc(S(=O)(=O)N2C[C@@H]3N[C@H](C2)C3c2ccc(-c3ccccc3F)cc2)c1 (stereo not given in full)

— PubChem BioAssay AID651640 (Broad Institute, 2012)
